Compound activity as filed in PubChem BioAssay.
DT40 TDP1 no CPT – qHTS for Inhibitors of human tyrosyl-DNA phosphodiesterase 1 (TDP1): qHTS in cells in absence of CPT; DT40 Tdp1-/- hTDP1 cells, no CPT, ATP luminescence, 48 h; Potency, µM (doses to about 46.2 µM), inactives show at the highest dose activity change, negative = growth inhibition, actives largely listed as inhibitors; actives 15% (n = 420,000); note: potency is the fitted concentration of half-maximal effect; nearly all actives have a fitted effect of over 55% in size
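No-CPT arm: Tdp1-/-;hTDP1 DT40 cells (400/well) plus compounds, incubated ≥48 hr at 37 °C. Readout CellTiter-Glo luminescence.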
ALOX12 inh – blocks human arachidonate 12S-lipoxygenase | purified 12hLO, xylenol orange hydroperoxide absorbance | Potency, µM (series often up to 108 µM), inactives show top-dose activity change, negative = inhibition, actives largely listed as inhibitors | actives 1.1% (n = 580,000) | AID 1671190; note: potency is the fitted concentration of half-maximal effect
Target sequence (P18054 whole entry, looked up): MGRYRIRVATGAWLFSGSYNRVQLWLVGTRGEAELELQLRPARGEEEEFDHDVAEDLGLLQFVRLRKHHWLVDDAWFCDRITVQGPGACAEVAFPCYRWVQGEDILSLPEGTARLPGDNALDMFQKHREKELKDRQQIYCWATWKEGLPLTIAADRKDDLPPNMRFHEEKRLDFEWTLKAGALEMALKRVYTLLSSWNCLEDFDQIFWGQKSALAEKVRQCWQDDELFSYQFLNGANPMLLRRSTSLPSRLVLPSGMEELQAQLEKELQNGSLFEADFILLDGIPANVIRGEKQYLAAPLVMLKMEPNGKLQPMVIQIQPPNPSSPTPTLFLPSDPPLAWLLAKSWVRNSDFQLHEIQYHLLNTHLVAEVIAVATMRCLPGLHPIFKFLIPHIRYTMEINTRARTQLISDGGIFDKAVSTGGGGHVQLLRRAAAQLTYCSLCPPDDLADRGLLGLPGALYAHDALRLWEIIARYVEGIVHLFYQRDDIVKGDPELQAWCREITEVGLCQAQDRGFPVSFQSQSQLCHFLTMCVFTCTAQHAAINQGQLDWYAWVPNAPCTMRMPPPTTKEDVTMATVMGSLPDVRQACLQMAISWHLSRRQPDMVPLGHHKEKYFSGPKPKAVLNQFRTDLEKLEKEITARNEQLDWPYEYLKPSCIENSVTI
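Hydroperoxide product was detected by ferrous iron/xylenol orange as the 573 to 405 nm absorbance ratio. Arachidonic acid at 40 uM (final) was turned over for 30 min at room temperature by 150 nM human 12hLO, pH 7.0 Hepes buffer, after 15 min compound preincubation.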
TDP1 cell CPT – growth inhibition of DT40 Tdp1-/-;hTDP1 cells with camptothecin (screen for TDP1 inhibitors); chicken DT40 Tdp1-/-;hTDP1 cells + 20 nM CPT, ATP luminescence, 48 h; Potency, µM (series often up to 46.2 µM), for the others: at the top dose activity change, negative = growth inhibition, most hits filed as inhibitors; actives 12% (n = 420,000); AID 686979; note: potency is the fitted concentration of half-maximal effect; nearly all actives have a fitted effect of over 55% in size
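Cell growth measured by CellTiter-Glo luminescence after a minimum 48 h, 37 C compound exposure with 20 nM CPT in Tdp1-knockout DT40 cells stably expressing hTDP1, seeded 400/well; qHTS titration format.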
HT1080 IDH1KD tx – toxicity to HT-1080 IDH1 knockdown cells (counter line); Potency, µM (highest dose often 46.1 µM), for the others: top-dose activity, negative = toxicity, actives largely listed as cytotoxic; actives 2% (n = 360,000); HT-1080 IDH1 knockdown viability, ATP luminescence, 48 h;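 note: potency is the fitted concentration of half-maximal effect; 0% = DMSO wells and -100% = cell-free medium wells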
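IDH1KD HT-1080 cells, 750/well, RPMI + 5% FBS; compound pinned after 2 h settling; 48 h, 37 °C; CellTiter-Glo luminescence; % activity normalised to DMSO and no-cell wells; curves fitted, classed by r2 and efficacy.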
HT1080NT lethal – kills 2HG-producing HT-1080-NT fibrosarcoma cells; HT-1080-NT fibrosarcoma viability, CellTiter-Glo ATP luminescence, 48 h; Potency, µM (series often up to 46.1 µM), for the others: at the top dose activity, negative = less viability, usual class: cytotoxic; actives 1.6% (n = 360,000); AID 686970;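 note: NT is the 2HG producing partner of a matched IDH1 knockdown line; potency is the fitted concentration of half-maximal effect; 0% = DMSO-treated cells and -100% = media-only wells without cells; nearly all actives have a fitted effect of over 55% in size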
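Viability by CellTiter-Glo luminescence after 48 h compound exposure at 37C of HT-1080-NT cells (750/well, RPMI, 5% FBS). % activity scaled between DMSO wells and medium-only wells, then curve-fitted and categorized by curve class.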
IL-1B inflam inh – inflammasome signaling inhibition, IL-1 beta readout; THP-1 LPS/ATP IL-1B secretion, AlphaLISA, 16 h; hits give low values; activity change, % at 57.5 µM; actives 4.7% (n = 360,000); AID 743279; in the data active = activity change below about -50%; inconclusive = mostly about -30% to -49%
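THP-1 cells pretreated 1 hr with compounds (up to 57.5 uM final), then stimulated with LPS (250 ng/mL final) plus ATP (1.25 mM final); secreted IL-1B measured by AlphaLISA after 16 hr, decreased signal indicating inhibition.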
Numbers without * were called inactive; ? = inconclusive; nt = no result given. Shown is part of a subset that was picked to be rich in hits. Unless noted, calls come from the whole dose curve; as a rule, active = well fitted curve in the direction sought with a large enough effect; inconclusive = small, poorly fitted or top-dose-only effect, or another doubt; inactive = no such curve, though single readings can be large; an effect the other way counts as inactive or inconclusive. Unless noted, % is set by controls: 0 for no effect and ±100 for the full control effect.

SMILES	DT40 TDP1 no CPT	ALOX12 inh	TDP1 cell CPT	HT1080 IDH1KD tx	HT1080NT lethal	IL-1B inflam inh
Cn1cccc1C(=O)N1CCCCC1c1nc(-c2cnccn2)n[nH]1 (stereo unspecified)	nt	40%	nt	nt	nt	nt
CC1N(C)c2cc(NC(=O)c3cccs3)c(P(=O)(Nc3ccc([N+](=O)[O-])cc3)N3CCOCC3)cc2C1(C)C (stereo unspecified)	18µM*	?	?	-27%	-15%	-58*
CCC1(CO)CCCN(S(=O)(=O)c2ccc3c(c2)OCCO3)C1 (stereo unspecified)	nt	47%	nt	nt	nt	nt
Cc1ccc(C)c(Nc2nnc(-c3ccc(C)c(S(=O)(=O)NCC4CCCO4)c3)c3ccccc23)c1 (stereo unspecified)	5.2µM*	-17%	18µM*	nt	nt	nt
Cc1cccc(N2CCN(C3=NC(=O)C(=C4CCCCC4)S3)CC2)c1	?	?	?	-13%	-5%	-12
CN(C)c1ccc(C(=O)Nc2cnc3ccccc3c2)cc1	nt	40µM*	nt	nt	nt	nt
CSC(=S)N/N=C/c1ccc(N(C)C)cc1	5.2µM*	-5%	4.6µM*	20%	9%	6
COc1cccc(NC(=O)N2CCN(C(=O)c3cccnc3)[C@@H](C(=O)N[C@H]3CCCNC3=O)C2)c1	nt	-5%	nt	nt	nt	nt
COc1ccc(OC)c(S(=O)(=O)NCC(c2ccc(F)cc2)N2CCN(C)CC2)c1 (stereo unspecified)	-15%	0%	-6%	-1%	-19%	-8
CCOc1ccc(Br)cc1C1C(C(=O)OC)=C(C)NC2=C1C(=O)c1ccccc12 (stereo unspecified)	?	-28%	?	nt	nt	nt
CCc1nc2cc(N3CCC(C(=O)NC(C)c4cccnc4)CC3)cnc2nc1CC (stereo unspecified)	nt	-1%	nt	nt	nt	nt
Cc1ccc(Cl)cc1N1CCN(C(=O)C2CCN(S(C)(=O)=O)CC2)CC1	5.8µM*	1%	?	-6%	-2%	0
Cc1ccccc1CNc1nc(N(C)C)nc2c1cnn2C	?	?	-21%	nt	nt	nt
O=C(NC1CCCCCCC1)c1ccc(Br)o1	4.6µM*	?	-13%	-2%	2%	-15
O=c1[nH]nc(CNc2ccc(C(F)(F)F)cc2)c2ccccc12	15µM*	1%	12µM*	-7%	12%	27
COc1ccc(C(=O)C(CN2CCCC2)c2ccccc2)cc1 (stereo unspecified)	3.2µM*	-7%	4µM*	13µM*	11µM*	-109*
c1cncc(CNc2cc(-c3ccoc3)ncn2)c1	2%	?	-15%	nt	nt	nt
Cc1ccc(-c2ccccc2)n1-c1cccnc1	nt	-14%	nt	nt	nt	nt
COCCCN=C1NN=C(c2cc(C)n(-c3ccccc3)c2C)CS1	16µM*	-13%	?	13%	7%	39
CC1(C)OC(=O)C2=C(C[C@@H](CCc3ccccc3)O[C@@H]2c2ccc(F)cc2)O1	16µM*	0%	?	-6%	-6%	23
CCN(CC)C(=O)CN1CCN(c2nc(C)c3c(c2C#N)CC(C)(C)OC3)CC1	nt	-8%	nt	nt	nt	nt
CSc1cccc(NC(=O)CN(c2ccccc2)S(=O)(=O)N(C)C)c1	29µM*	?	26µM*	?	-4%	13
O=C(O)c1ccc(CN2Cc3[nH]cnc3C[C@H]2c2nc(-c3ccc(F)c(Cl)c3)no2)cc1	nt	80%	nt	nt	nt	nt
O=C(Nc1ccccc1Cl)C1CCCN(c2ncnc3c2nc2n3CCCCC2)C1 (stereo unspecified)	15µM*	5%	?	-10%	-23%	-63*
Cc1ccc([C@@H]2C3COCC=C3C(C#N)=C(N)C2(C#N)C#N)o1 (stereo partly specified)	?	-26%	?	-3%	1%	36
SMILES	DT40 TDP1 no CPT	ALOX12 inh	TDP1 cell CPT	HT1080 IDH1KD tx	HT1080NT lethal	IL-1B inflam inh
O=C(Nn1cnnc1)c1ccc(Cl)c(Cl)c1	-9%	?	-17%	3%	6%	-4
COc1ccc(S(=O)(=O)N2CCN(CC(=O)Nc3ccc(C)c(F)c3)CC2)cc1	18µM*	0%	?	-14%	-1%	-61*
O=C(c1cn(-c2ccccc2)nc1-c1cccc([N+](=O)[O-])c1)N1CCCCC1	?	2%	-16%	3%	0%	-95*
CC1CC(C)CN(C(=O)c2cc3ccccc3cc2O)C1 (stereo unspecified)	nt	-49%	nt	nt	nt	nt
COc1ccccc1-c1cccc([C@@H]2C[C@H]3[C@H](CON3C)CN2S(=O)(=O)c2ccccc2C)c1	21µM*	-50%	15µM*	1%	0%	-8
CC(CN1CCOCC1)OC(=O)C(c1ccccc1)c1ccccc1 (stereo unspecified)	-15%	?	-7%	16%	15%	19
Cc1cc(C2=NNC(=Nc3ccccc3)SC2)c(C)n1C	?	14µM*	?	-2%	7%	-20
CC(CC(=O)Nc1ccc2c(c1)c(=O)n(C)n2-c1ccccc1F)c1ccccc1 (stereo unspecified)	5.8µM*	-6%	6.5µM*	4.1µM*	7.3µM*	-9
CC(C)Cn1c([N+](=O)[O-])nc2c1c(=O)[nH]c(=O)n2C	4.6µM*	-5%	3.3µM*	16µM*	13µM*	-98*
COc1nccnc1NS(=O)(=O)c1ccc(NC(=S)NC(=O)c2ccccc2)cc1	?	35µM*	-12%	?	?	7
O=C(ONC(=O)C1C2C=CC(C2)C1C(=O)NOC(=O)c1ccccc1)c1ccccc1 (stereo unspecified)	2.9µM*	0%	3.3µM*	?	-16%	-16
Cn1c(=O)[nH]c(NC2CCCCC2)c(N=O)c1=O	-3%	?	7%	12%	16%	16
